Experiment [1] is described as follows: viability loss in pontine glioma line – cell-based, JHH-DIPG-1, MIPE4.0, CellTiter-Glo, qHTS, dose response (AID 1347062; cut-off not given, nearly all actives have AC50 up to about 27 µM;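 on AC50: cells exposed to compound for two days before readout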). Particulars: JHH-DIPG-1 viability, CellTiter-Glo ATP luminescence. (In general: Cellular ATP, detected with luciferase, serves as a proxy for viable cell number.)
Experiment [2] can be described thus: viability loss in pontine glioma line – cell-based, SU-DIPG-IV, MIPE4.0, CellTiter-Glo, qHTS, dose response (AID 1347063; cut-off not given, nearly all actives have AC50 up to about 30 µM;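 further: compound exposure lasted 48 hours before the viability readout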). Particulars: CellTiter-Glo ATP luminescence.
Experiment [3] in a line: viability loss in pontine glioma line – cell-based, SU-DIPG-XIII, MIPE5.0, CellTiter-Glo, qHTS, dose response (AID 1347064; cut-off not given, nearly all actives have AC50 up to about 23 µM;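 on AC50: cells exposed to compound for 48 hours before the viability read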). Particulars: CellTiter-Glo ATP luminescence.
Experiment [4] is described as follows: viability loss in pontine glioma line – cell-based, SU-DIPG-XXV, MIPE5.0, CellTiter-Glo, qHTS, dose response (AID 1347065; cut-off not given, nearly all actives have AC50 up to about 26 µM;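 further: cells exposed to compound for 48 hours before ATP readout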). Particulars: CellTiter-Glo ATP luminescence.
Experiment [5] can be described thus: growth inhibition of DIPG cells – cell-based, MIPE4.0 library, CellTiter-Glo luminescence, qHTS (AID 1347066; cut-off not given, nearly all actives have AC50 up to about 30 µM;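 further: cells exposed to compound for 48 hours before readout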). Particulars: SU-DIPG-VI viability, CellTiter-Glo ATP luminescence.
Experiment [6] can be described thus: JHH-DIPG-1 glioma cell viability, MIPE5.0 library, CellTiter-Glo luminescence, qHTS (AID 1347067; cut-off not given, nearly all actives have AC50 up to about 26 µM;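 further: cells exposed to compound for 48 hours before readout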). Particulars: JHH-DIPG-1 glioma viability, CellTiter-Glo ATP luminescence.
Experiment [7] can be described thus: growth inhibition of DIPG cells – cell-based, MIPE5.0 library, qHTS (AID 1347068; cut-off not given, nearly all actives have IC50 up to about 30 µM). Particulars: SU-DIPG-XXV viability. In general terms: qHTS replaces the single test concentration by a dilution series.
A short description of experiment [8]: galactose survival enhancers in mitochondrial complex I cybrids – cell-based, galactose medium, ATP luminescence, primary screen (AID 1645843;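 active means z-score of at least 1.8 in each of two replicates, scored against plate mean and spread of sample wells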;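 further: positive z means more ATP and so rescue of galactose-driven cybrid death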). Particulars: complex I mutant cybrid cells, 72 h, stronger effect = higher value.
A short description of experiment [9]: growth inhibition, single agents and combos, LFS_MB_1R, cell-based, cisplatin or BGB combos, synergistic combos for chromothripsis tumors (AID 1671452).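 Further: cells exposed for 96 hours before readout.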 Particulars: LFS_MB_1R medulloblastoma cells, stronger effect = higher value.
The nature of experiment [10]: growth inhibition, single agents and combos, CRL2098, cell-based, BGB or cisplatin IC20 combos, synergistic combos for chromothripsis tumors (AID 1671454).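 Further: cells exposed for 96 h before readout; 0% = vehicle DMSO and 100% = killing by high DMSO.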 Particulars: CRL2098 osteosarcoma cells, drug combinations, stronger effect = higher value.
The nature of experiment [11]: growth inhibition, single agents and combos, HD-MB03, cell-based, BGB or cisplatin IC20 combos, synergistic combos for chromothripsis tumors (AID 1671455; in the data active means inhibition above about 83%;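 further: 0% = vehicle DMSO and 100% = high DMSO as cytotoxic control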). Particulars: HD-MB03 medulloblastoma cells, stronger effect = higher value.
Experiment [12] in a line: growth inhibition, single agents and combos, UWB1.289, cell-based, BGB or cisplatin combos, synergistic combos for chromothripsis tumors (AID 1671456).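 Further: cells exposed to compound for four days; 0% = vehicle DMSO and 100% = killing by high DMSO.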 Particulars: UWB1.289 ovarian carcinoma cells, stronger effect = higher value.
A short description of experiment [13]: growth inhibition, single agents and combos, LFS_MB_2R, cell-based, cisplatin combos, synergistic combos for chromothripsis tumors (AID 1671457).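 Further: cells exposed to compound for four days before readout.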 Particulars: LFS_MB_2R medulloblastoma cells, stronger effect = higher value.
Experiment [14] is described as follows: UWB1.289_BRCA1 ovarian cancer growth, cell-based, BGB or cisplatin combinations (AID 1671459). Particulars: UWB1.289 BRCA1 ovarian carcinoma, drug combinations, stronger effect = higher value.
The nature of experiment [15]: drug combination toxicity in non-malignant astrocytes – cell-based, BGB or cisplatin IC20 combos, cytotoxicity control for chromothriptic childhood tumor combination screen (AID 1671460).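 Further: cells exposed to compounds for 96 hours before viability readout; 0% = vehicle and 100% = killing control.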 Particulars: Human astrocytes, viability inhibition, drug combinations, at 0.5 µM, stronger effect = higher value.
Experiment [16] in a line: BT084 cell growth, single and combined drugs, ICGC_MB145, cisplatin and BGB IC40 combos (AID 1671461).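 Further: cells exposed to drugs for 96 hours; 0% = vehicle DMSO and 100% = high DMSO full killing control.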 Particulars: BT084 medulloblastoma cells, drug combinations, stronger effect = higher value.
Experiment [17] can be described thus: RCMB18 cell growth, single agent and combined, cisplatin and BGB IC40 combos (AID 1671462).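 Further: cells exposed to compound for four days.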 Particulars: RCMB18 medulloblastoma cells, stronger effect = higher value.
Experiment [18] in a line: CRL1545 cell growth, single agent and combined, cisplatin and BGB IC20 combos (AID 1671464).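 Further: cells exposed to compound for 96 hours before readout; 0% = vehicle DMSO and 100% = high DMSO killing control.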 Particulars: CRL1545 osteosarcoma cells, stronger effect = higher value.
For experiment [19], the target named is Mitogen-activated protein kinase 7 (Homo sapiens) (UniProt Q13164). In words: Gal4-ERK5 driven luciferase induction – cell-based, HTS, primary screen (AID 1508626;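 active means luciferase signal above three times the same-plate solvent-only control wells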;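 further: luciferase driven by Gal4-ERK5 fusion binding five Gal4 sites before minimal TATA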). Particulars: HeLa Gal4-ERK5 transactivation, 18 h, at 5 µM, stronger effect = higher value.
Sequence of Mitogen-activated protein kinase 7 (Homo sapiens) (Q13164 whole entry, looked up, the tested form may be a part): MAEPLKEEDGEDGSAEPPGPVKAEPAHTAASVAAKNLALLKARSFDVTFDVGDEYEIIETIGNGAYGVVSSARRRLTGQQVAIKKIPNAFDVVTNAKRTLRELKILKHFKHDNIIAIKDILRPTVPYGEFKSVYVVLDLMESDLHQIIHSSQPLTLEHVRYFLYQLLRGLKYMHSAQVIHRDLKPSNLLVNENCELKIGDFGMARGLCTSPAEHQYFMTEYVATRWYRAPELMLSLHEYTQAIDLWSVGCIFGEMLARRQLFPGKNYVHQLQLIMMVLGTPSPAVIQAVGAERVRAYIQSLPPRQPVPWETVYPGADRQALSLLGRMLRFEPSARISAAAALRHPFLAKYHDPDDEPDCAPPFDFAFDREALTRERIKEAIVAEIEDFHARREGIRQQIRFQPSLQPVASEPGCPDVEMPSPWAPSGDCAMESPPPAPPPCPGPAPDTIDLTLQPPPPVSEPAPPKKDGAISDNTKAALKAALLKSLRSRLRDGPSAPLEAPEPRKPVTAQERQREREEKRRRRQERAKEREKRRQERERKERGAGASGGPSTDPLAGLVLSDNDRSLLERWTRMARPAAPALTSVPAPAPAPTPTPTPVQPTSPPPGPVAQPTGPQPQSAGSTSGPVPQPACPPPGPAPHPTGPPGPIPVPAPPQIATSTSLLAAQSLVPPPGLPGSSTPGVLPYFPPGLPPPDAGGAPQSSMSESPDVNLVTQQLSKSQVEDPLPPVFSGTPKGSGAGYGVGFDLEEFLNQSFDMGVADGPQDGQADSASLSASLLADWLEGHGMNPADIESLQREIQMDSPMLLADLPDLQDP
Experiment [20] concerns the target ATP-dependent translocase ABCB1 (Homo sapiens) (UniProt P08183). In words: P-glycoprotein substrate transport blockade – cell-based (AID 377; in the data active means fluorescence slope change above about 50%). Particulars: MDR1-expressing cells, fluorescent substrate accumulation slope; stronger effect = higher value; concentration not given here.
Setting [21] is: measured here: combination with cisplatin, at 0.5 µM.
Setting [22] is: measured here: combination with cisplatin, at 5 µM.

A word on the AC50: it is the concentration at which the activity in the assay is half-maximal. What is called inhibition is the change of the read-out against control, counted positive when it falls.

“And” between values parts separate entries of the source, which are not always exact repeats. Equal values may be shown once. Records with an inconclusive call do not appear. The source made the active and inactive calls. Unless noted, no stated cut-off is given here; in the data, active means inhibition above about 80%; inactive means the rest.

Sequence of ATP-dependent translocase ABCB1 (Homo sapiens) (P08183 whole entry, looked up): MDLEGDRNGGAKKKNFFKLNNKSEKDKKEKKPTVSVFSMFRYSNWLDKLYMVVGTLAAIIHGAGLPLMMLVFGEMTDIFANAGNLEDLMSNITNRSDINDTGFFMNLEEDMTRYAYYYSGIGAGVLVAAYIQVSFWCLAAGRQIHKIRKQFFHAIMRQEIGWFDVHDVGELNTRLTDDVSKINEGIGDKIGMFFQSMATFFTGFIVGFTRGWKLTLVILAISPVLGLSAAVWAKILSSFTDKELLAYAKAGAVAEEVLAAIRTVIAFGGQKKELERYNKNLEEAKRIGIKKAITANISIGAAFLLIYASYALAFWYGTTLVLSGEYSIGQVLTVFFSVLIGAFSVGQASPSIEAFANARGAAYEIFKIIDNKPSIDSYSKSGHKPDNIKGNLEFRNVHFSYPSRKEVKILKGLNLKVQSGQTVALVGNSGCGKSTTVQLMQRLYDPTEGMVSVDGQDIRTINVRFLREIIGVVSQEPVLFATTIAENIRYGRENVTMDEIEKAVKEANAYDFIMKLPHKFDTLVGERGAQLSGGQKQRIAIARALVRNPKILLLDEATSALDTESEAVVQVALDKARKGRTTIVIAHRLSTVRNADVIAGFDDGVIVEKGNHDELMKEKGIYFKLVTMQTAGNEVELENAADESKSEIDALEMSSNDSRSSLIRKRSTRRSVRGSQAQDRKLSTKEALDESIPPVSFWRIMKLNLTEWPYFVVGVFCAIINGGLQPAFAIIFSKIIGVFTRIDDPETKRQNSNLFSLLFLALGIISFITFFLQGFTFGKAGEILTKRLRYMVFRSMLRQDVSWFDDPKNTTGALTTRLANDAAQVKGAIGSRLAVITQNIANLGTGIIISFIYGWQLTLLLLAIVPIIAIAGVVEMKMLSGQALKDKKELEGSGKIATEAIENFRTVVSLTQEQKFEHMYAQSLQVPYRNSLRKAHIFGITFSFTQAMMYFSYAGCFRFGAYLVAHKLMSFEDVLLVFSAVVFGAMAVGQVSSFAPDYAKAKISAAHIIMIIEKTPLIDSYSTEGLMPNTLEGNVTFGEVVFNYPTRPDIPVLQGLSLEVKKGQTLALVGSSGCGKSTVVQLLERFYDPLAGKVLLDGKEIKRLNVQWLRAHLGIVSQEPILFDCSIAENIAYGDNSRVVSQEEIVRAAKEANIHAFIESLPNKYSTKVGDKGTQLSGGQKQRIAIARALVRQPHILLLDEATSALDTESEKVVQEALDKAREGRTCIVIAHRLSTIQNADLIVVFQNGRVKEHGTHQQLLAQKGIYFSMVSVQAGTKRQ

Take `COc1cc2ncnc(Nc3ccc(F)c(Cl)c3)c2cc1OCCCN1CCOCC1`: the AC50 in experiment [1] was 19.1 µM (active); in experiment [2], 10.8 µM (active); in [5] it was 38.2 µM (active). Further, the compound was classed as inactive in experiment [3], in [4], in experiment [6] and in [7]. Further, in experiment [8], the z-score is -0.29 (inactive) and 0.3 (inactive).

`O=C(CCCCCCC(=O)Nc1ccccc1)NO`: the half-maximal activity concentration (AC50) is 3.72 µM (active) in experiment [1], 1.18 µM (active) in experiment [3], 0.833 µM (active) in experiment [4] and 1.48 µM (active) in experiment [6]. The compound was called inactive in experiment [7]. The inhibition was 17.4% (inactive) in experiment [9] (at 0.5 µM); -3.43% in experiment [9] (measured here: combination with BGB IC40, at 0.05 µM); 21.7% in experiment [9] (setting [21]); 83.1% in experiment [9] (setting [22]); -45.6% (inactive) in [10] (at 0.5 µM); -78.4% in experiment [10] (measured here: combination with BGB at IC20, at 0.5 µM). In addition, the inhibition in experiment [10] (measured here: combination with cisplatin at IC20, at 0.5 µM) was -12.2%; in experiment [11] (at 0.5 µM), 22% (inactive); in [11] (measured here: combo with BGB at IC20, at 0.5 µM), 21%; in [11] (measured here: combo with cisplatin at IC20, at 0.5 µM) it was 48.3%; in [12] (at 0.5 µM), 14.7% (inactive); in [12] (measured here: inhibition with BGB combination, at 0.05 µM) it was -38.8%. Moreover, the inhibition in experiment [12] (measured here: inhibition with cisplatin combination, at 0.05 µM) is -24.2%; in experiment [13] (at 0.5 µM), -2.63% (inactive); in [13] (setting [21]), 3.49%; in experiment [13] (setting [22]), 79.7%; in experiment [14] (BGB combination, concentration series, at 5 µM), 69.1%; in experiment [14] (at 0.5 µM), 9.38% (inactive). The inhibition in experiment [14] (cisplatin combination, concentration series, at 5 µM) is 84.7%; in experiment [15], -0.71% (inactive); in experiment [15] (measured here: combo with BGB IC20), -2.1%; in experiment [15] (measured here: combo with cisplatin IC20), -2.33%; in [16] (at 0.5 µM), 10.3% (inactive); in experiment [16] (cisplatin combination, at 0.5 µM), 36%. The inhibition is 98.4% in experiment [16] (cisplatin combination, at 5 µM); -23.4% in experiment [16] (measured here: BGB IC40 combination 0.05 uM, at 0.05 µM); 87.4% in [16] (single agent, at 5 µM); 14.4% (inactive) in [17] (at 0.5 µM); 93.4% in experiment [17] (cisplatin combo, at 5 µM); -14.3% in [17] (measured here: BGB IC40 combination, at 0.05 µM). Further, the inhibition in experiment [17] (setting [21]) is 47.6%; in experiment [17] (single agent, at 5 µM), 78.3%; in experiment [18] (at 0.5 µM) it was 74.5% (inactive); in experiment [18] (measured here: with BGB IC20 combination, at 0.5 µM) it was 65.9%; in [18] (measured here: with cisplatin IC20 combination, at 0.5 µM) it was 78.3%; in experiment [18] (single agent, at 0.05 µM) it was -34.3%. For the same compound, the inhibition in [18] (single agent, at 5 µM) came to 88.9%.

As to `CC(=O)NCCCS(=O)(=O)O`, the compound was called inactive in experiment [3], in experiment [4] and in [7]. In experiment [19], the luciferase signal was 52 AU (inactive).

As to `CC(C)(Oc1ccc(C2CC2(Cl)Cl)cc1)C(=O)O` (configuration not stated), the compound was classed as inactive in experiment [1], in experiment [3], in experiment [4], in experiment [5], in experiment [6] and in experiment [7]. In experiment [8], the z-score is 0.695 (inactive).

Consider `CC(=O)c1ccc2c(c1)N(CCCN(C)C)c1ccccc1S2`, for which the fluorescence slope change in [20] was 72% (active). Further, the luciferase signal in [19] was 32 AU (inactive). The z-score in [8] was -0.995 (inactive).

Take `Nc1cc(C(Cl)=C(Cl)Cl)c(S(N)(=O)=O)cc1S(N)(=O)=O`: the result in experiment [1], in experiment [2], in experiment [3], in experiment [4], in experiment [5] and in [6] was inactive. Moreover, the compound was called inactive in experiment [7].

As for `CCN(C)C(=O)Oc1cccc([C@H](C)N(C)C)c1`, the outcome in experiment [1] and in experiment [5] was inactive. The z-score in experiment [8] was 0.825 (inactive).

Regarding `O=C1Cc2cc(CCN3CCN(c4nsc5ccccc45)CC3)c(Cl)cc2N1`, the values for the AC50 in [2] and in [5] were 26.4 µM (active) and 23.5 µM (active), respectively. In [8], the z-score was -0.165 (inactive).

For the origin of these results see PubChem BioAssay.
